Measurements: ChEMBL document CHEMBL3988442, “University of Dundee, Small-Polar-MMV Screening Library” (2021)
The campaign covered roughly 48,000 compounds. About 13,000 (27%) showed an effect of 50% or more. This is one part of the list.

test system: Wolbachia pipientis; assay: Anti-Wolbachia Cell-Based Screen; assay type: functional; parameters: scale not given: in the data most compounds retested in dose-response had high values; conditions: 5 µM

SMILES	Percent Effect
CN(CCc1ccccn1)c1cc(N2CCCCC2)ncn1	-10.66%
COCC(C)Nc1ccc(-c2nc(Cc3ccc(F)cc3)no2)cn1 (stereo not drawn)	-40.71%
CSc1ncccc1C(=O)N1C[C@H]2CC[C@@H]1CN(C(C)=O)C2	3.365%
Cc1nnc2n1CCN(C(=O)c1cc3cc(F)ccc3[nH]1)C2	87.27%
Cc1nccn1C1(C(=O)O)CCN(Cc2ccc3c(c2)OCCO3)CC1	-9.809%
CCCOC1CCCN(C(=O)c2ccc(S(N)(=O)=O)cc2)C1 (stereo not drawn)	2.275%
Cc1nn(C)c2ncc(S(=O)(=O)N3CCCC(C(N)=O)C3)cc12 (stereo not drawn)	-2.512%
Cc1cc(C2CCN(C(=O)c3cnn(C)c3)CC2)ccn1	94.31%
O=C(NCC(O)c1ccccc1C(F)(F)F)c1cccnc1 (stereo not drawn)	-5.174%
Cc1c[nH]c(CN2CC[C@@]3(O)CCN(C(=O)C4CCCC4)C[C@H]3C2)n1	6.79%
O=C(N1CCSCC1)C1(O)Cc2ccccc2C1	1.421%
Cc1occc1C(=O)N1C[C@@H]2OCCN(c3ncccn3)[C@@H]2C1.O=C(O)C(F)(F)F	117.5%
Cc1noc(CN(C)CC2(O)CCCN(CCC3CCCCC3)C2=O)n1 (stereo not drawn)	5.474%
CC(=O)Nc1nc2c(s1)C1(CCN(C)CC1)Nc1ccccc1S2	104.1%
CCC(Nc1cccc(Oc2ccc(C#N)cc2)c1)C(N)=O (stereo not drawn)	17.41%
Clc1ccc2cccnc2c1CN1CCn2c(nnc2C2CC2)C1	-29.6%
CC(C)Cc1nc(COc2ccc(N(C)C(N)=O)cc2)no1	-36.1%
CSCCC(O)C(=O)N1CCN(Cc2cccc(Cl)c2)CC1 (stereo not drawn)	8.238%
COc1ccc(C2=CCN(C(=O)C3CCN(C)C(=O)C3)CC2)cc1 (stereo not drawn)	-8.99%
CCCc1nc(N2CCCC(CCOC)C2)c2cnn(C)c2n1 (stereo not drawn)	105.9%
Cc1cc(C)n(CC(=O)N2CCC(NS(=O)(=O)c3ccccc3)CC2)n1	-8.172%
Cc1ccc(NC(=O)CNc2ccn(CC(N)=O)n2)c(Cl)c1	2.31%

SMILES	Percent Effect
O=S1(=O)NCC2(CCN(Cc3ccncc3)CC2)Oc2ncccc21	130.7%
COCCNc1nc(C2CCCC2)nc2c1CCNCC2	12.56%
COc1ccccc1C1(CNc2nnc(C)c(C)c2C#N)CCCC1	-5.07%
CNCC(=O)N1CCCC(c2cccc(Nc3nc(C)cc(C)n3)n2)C1 (stereo not drawn)	-17.94%
Cn1nccc1-c1nc2c(cc1C(=O)O)CCN(CC1CC1)CC2	-6.641%
Cc1cccc(C(=O)N2CCc3c(COCC4CC4)cncc3C2)n1	-8.984%
Cc1ccsc1CN(C)CCc1scnc1C	3.291%
Cc1nnc(CSc2n[nH]c(-c3ccccn3)n2)o1	3.251%
O=C(O)C(F)(F)F.O=C(O)C(F)(F)F.O=C(O)C(F)(F)F.O=C(O)c1c(-c2cncnc2)ncc2c1CCN(Cc1cccnc1)C2	96.39%
CN(C)[C@@H]1CN(C(=O)c2cc3cccc(F)c3[nH]2)C[C@H]1O	116.9%
COCCN(Cc1nccs1)C(=O)c1cc(-c2ccc(C)o2)n[nH]1	-13.35%
O=C(Nc1nncs1)c1ccc(-n2cnnn2)cc1	-0.9565%
Cc1ccc(CN2CC(C(=O)Nc3ccccc3)C3(CCOCC3)C2)s1.O=C(O)C(F)(F)F (stereo not drawn)	-15.56%
CC(O)CN1CCC(CNCc2ccccc2Br)CC1 (stereo not drawn)	-8.503%
COc1ccccc1NC(=O)NCc1cn[nH]c1	15.69%
CCCS(=O)(=O)N1CCC2(CC1)CN(C(=O)N(C)C)c1ccccc12	-3.576%
O=C(O)C(F)(F)F.O=C(O)C(F)(F)F.c1snnc1CN1C[C@H]2CCC[C@@H](CN3CCOCC3)[C@H]2C1	4.838%
C[C@@H]1CN(C2(C(=O)N3CCSCC3)Cc3ccccc3C2)C[C@H](C)O1	1.613%
COCC1COCCC12CCN(C(=O)CC1=CCCCC1)CC2 (stereo not drawn)	-25.41%
Cc1cnc(CN2CCN(c3ccc4nncn4n3)C(C)C2)cn1 (stereo not drawn)	120.6%
CCOc1ccc(C2CC(=O)Nc3c2c(=O)nc2sccn32)cc1 (stereo not drawn)	17.16%
CN1Cc2nnc(C3CCOCC3)n2C(Cc2c[nH]cn2)C1 (stereo not drawn)	-4.297%

SMILES	Percent Effect
COc1cc(CNCc2ccnc(N3CCOCC3)c2)cc(Cl)c1OC	-1.055%
Cc1cnn(CCC(=O)N2CCC(Nc3cccnn3)CC2)c1	5.382%
Cc1nc(C(C)(C)NC(=O)Nc2ccccc2)no1	-20.84%
O=C(CCCOc1ccc(F)cc1F)N1CCCC1Cn1cccn1 (stereo not drawn)	4.503%
CCc1noc(CCCC(=O)N2CCCC(c3ccn[nH]3)C2)n1 (stereo not drawn)	-18.93%
NC(=O)NCCC(=O)NCc1cccnc1N1CCc2ccccc2C1	5.248%
O=C(c1ccc(Oc2cccnc2)cc1)N1CCN(CCO)CC1	6.053%
COc1cc(N(C)Cc2noc(CC(C)C)n2)ncn1	117.3%
NC(=O)C1(CCCc2ccccn2)CCCN(CCO)C1 (stereo not drawn)	112.7%
O=C(CCCn1cncn1)NC1(c2cccc(Br)c2)CC1	-89.93%
Cc1cc(CN(C)C(=O)C2CCCN(C(=O)c3ccc(Cl)cc3)C2)no1 (stereo not drawn)	-5.924%
COC(=O)NCC(=O)NC1CC(C)(C)Cc2oc(C)cc21 (stereo not drawn)	-2.578%
COC(=O)CNC(=O)CSCc1nc(O)c2c(C)c(C)sc2n1	7.048%
CN(C)c1nc2c(c(N3CCC(O)CC3)n1)CN(CC(C)(C)C)CC2	3.405%
COc1ccc(CCn2cnnc2[S+](C)[O-])cc1 (stereo not drawn)	-1.402%
CN(Cc1noc(C2CC2)n1)C1CCCN(c2cccnn2)C1 (stereo not drawn)	100.2%
Cc1nc(C)n(CC2CCCN(CCOc3ccccc3C#N)C2)n1 (stereo not drawn)	99.48%
O=C(C1CCCC1)N1CC2(CCN(C3COC3)C2)OCc2ccccc21 (stereo not drawn)	114.9%
CC1=C[C@@H](CN2CCC(O)CC2)[C@H](C(C)C)C[C@H]1Cc1nnc(C)o1	4.973%
CCN(CC)C(=O)CN1CCCC(c2nc(C)c3c(n2)N(C)CCC3)C1 (stereo not drawn)	160%
COc1ccc(S(=O)(=O)NCCCc2nnc3nc(C)cc(C)n23)cc1	128.4%
Cc1nccn1C1CCCN(C(=O)c2ccnc(-n3ccnc3)c2)C1 (stereo not drawn)	102.3%

SMILES	Percent Effect
CCN1CCCC1CN(Cc1cc[nH]n1)CC1CCN(CCOC)CC1 (stereo not drawn)	-0.05242%
COc1cccc(CN(C)CCCn2cnc3c(N)ncnc32)c1	85.72%
COCCN1CCOCC12CCN(c1cnccn1)CC2.O=C(O)C(F)(F)F	110.8%
CNc1cccc(C2CCCN(C(C)=O)C2)n1 (stereo not drawn)	2.608%
CNC(=O)[C@@H]1C[C@H]2CN(Cc3ccc(C)s3)C[C@H]2N1C(C)=O.O=C(O)C(F)(F)F.O=C(O)C(F)(F)F	111.1%
CCN1C(=O)CC(c2cnn(C)c2)C12CCN(C(=O)C1CC=CC1)CC2 (stereo not drawn)	-6.196%
Cc1nn(C)c(C)c1C1CCCN1C(=O)CCNc1ncccn1 (stereo not drawn)	2.112%
CCn1cnnc1CNC(=O)N(C)Cc1c(F)cccc1Cl	-9.877%
Cc1nc(C(NS(=O)(=O)N(C)C)c2ccccc2F)no1 (stereo not drawn)	-14.73%
CC(C)c1nc(C(=O)N2CCOCC2CC(=O)c2ccco2)cs1 (stereo not drawn)	84.12%
O=C(O)C(F)(F)F.c1cnc(N2CC[C@@H](OCC3CC3)[C@@H]2Cc2cccnc2)nc1	125.6%
Cc1csc2c(=O)n3c(nc12)CCN(C(=O)c1cccnc1)CC3	-6.131%
O=C(NC1CC1)N1CCCC2(CCNC2=O)C1 (stereo not drawn)	-20.05%
CCOCC1COCCC12CCN(C(=O)CC1=CCCCC1)CC2 (stereo not drawn)	-10.97%
CN(C)C(C(=O)N1CC(c2ccccn2)C1)c1ccc2c(c1)OCO2 (stereo not drawn)	-10.36%
Cc1ccc(C(=O)N(C)Cc2c(C)noc2C)c(=O)[nH]1	0.555%
Fc1cnc(N2CCC3(COCc4cnc(NCC5CC5)nc43)C2)nc1 (stereo not drawn)	3.153%
CC(C(=O)N1CCCCCC1)N1CCN(Cc2nccn2C)CC1 (stereo not drawn)	103.6%
CN1CCN([C@@H]2CN(C(=O)c3cc4cccc(F)c4[nH]3)C[C@H]2O)CC1	104.7%
O=C(NCc1nc2ccccc2[nH]1)c1cc2n(n1)CCCO2	4.478%
COC(=O)COc1nc(CC(C)C)c2c(c1C#N)CCCC2	13.1%
CCOCC(=O)Nc1ccc(N2CCSCC2)cc1C	-9.938%

SMILES	Percent Effect
CCOc1ccc(S(=O)(=O)NC(=O)CCC2CCCO2)cc1 (stereo not drawn)	0.3257%
NC(=O)Nc1cccc(F)c1C(=O)NC1CCCC1	2.904%
CN1Cc2cc(F)ccc2N(CC(O)C(F)(F)F)CCC1=O (stereo not drawn)	104.4%
CC(=O)c1cc(CN2CCCC2c2nc3ccc(C)cc3[nH]2)cs1 (stereo not drawn)	-31.75%
Cc1ccc(OCCCC(=O)NC(C)c2ccc(S(N)(=O)=O)cc2)cc1 (stereo not drawn)	31.07%
CCc1[nH]c2c(CNc3cncc(C(=O)N(C)C)n3)cc(C)cc2c1C	-3.475%
COc1ccc2nc(CNC(=O)C3CC4(CCNCC4)CN3C)[nH]c2c1 (stereo not drawn)	101.4%
N#Cc1ccccc1OCCN1CCN(C(=O)C2CCCC2)CC1	-2.024%
Cc1cc(CNc2ccc(CC(=O)N(C)c3ccccc3)cc2)no1	-7.262%
Cc1nc(CN2CCOC(c3ccc(Cl)cc3)C2)oc1C (stereo not drawn)	-15.43%
O=C(CSCC1CC1)N1CCCN(c2ccc(F)cc2)CC1	101.8%
O=C(NC1CCCCC1)c1c(F)cccc1F	-11.27%
O=C1C(Sc2cnn[nH]2)CCCN1c1ccccc1F (stereo not drawn)	-1.507%
Cc1ccoc1C(=O)N1CCNCC1C(=O)NCc1ccncc1 (stereo not drawn)	-11.73%
CC1=NOC(C(=O)N(C)CCCn2nc(C)cc2C)C1 (stereo not drawn)	25.07%
COc1ccccc1Oc1ncccc1CNC(=O)[C@H](C)O	-22.76%
Cc1cscc1C(=O)Nc1cncnc1N(C)C	-5.667%
CNC(=O)[C@H]1CO[C@H]2CCN(c3ncc(F)cn3)C[C@H]2C1.O=C(O)C(F)(F)F	80.41%
O=C(c1ccncc1)N1CCN(c2ccc(F)cc2Cl)CC1	2.697%
O=C(Cc1ccc(F)c(F)c1)NC1COc2ccccc2C1=O (stereo not drawn)	-17.04%
